# Mtb UGM inh – inhibitors of M. tuberculosis UDP-galactopyranose mutase; purified UGM, fluorescence polarization probe displacement; inhibition, % at 10 µM; actives 0.06% (n = 320,000); in the data active means inhibition above about 10%, passing the limit was not always enough; inconclusive means no clear call, values can overlap the other calls
# Target sequence (P9WIQ1 whole entry, looked up): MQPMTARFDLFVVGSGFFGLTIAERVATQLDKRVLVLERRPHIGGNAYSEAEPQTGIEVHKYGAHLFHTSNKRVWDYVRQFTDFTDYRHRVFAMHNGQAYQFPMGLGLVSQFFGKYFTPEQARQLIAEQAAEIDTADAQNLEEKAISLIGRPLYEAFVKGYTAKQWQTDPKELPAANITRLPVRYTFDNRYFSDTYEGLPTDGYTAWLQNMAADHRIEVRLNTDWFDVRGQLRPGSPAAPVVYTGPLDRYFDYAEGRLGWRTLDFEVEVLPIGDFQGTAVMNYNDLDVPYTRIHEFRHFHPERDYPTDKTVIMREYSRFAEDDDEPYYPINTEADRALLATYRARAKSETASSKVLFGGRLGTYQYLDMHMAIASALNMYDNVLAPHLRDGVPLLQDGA
# Rv3671c protease – Rv3671c (M. tuberculosis) protease inhibition | inhibition, % at 5.96 µM | actives 0.048% (n = 320,000) | AID 2606 | P9WHR9; in the data active means inhibition above about 38%;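 further: extracellular domain of Rv3671c used as enzyme; 0% = enzyme with DMSO and 100% = no enzyme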
# FBA Mtb inh – Mtb fructose-bisphosphate aldolase inhibition | P9WQA3 | purified M. tuberculosis FBA, fluorescence read-out | inhibition, % at 1 µM | actives 2.3% (n = 360,000); in the data active means inhibition above about 27%;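 further: 0% = vehicle and 100% = reference inhibitor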
# RecA splice inh – Mtb RecA intein splicing inhibition. actives 0.75% (n = 290,000). AID 2221. inhibition, % (no concentration beside the values). cell-free RecA intein splicing, fluorescence; in the data active means inhibition above about 30%; inconclusive means no clear call, values can overlap the other calls;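 further: 0% = vehicle wells and 100% = reference inhibitor control wells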
# Mtb bLac sens – beta-lactam sensitization of Mtb H37Rv. M. tuberculosis H37Rv growth with meropenem, percent inhibition. inhibition, % at 25 µM. actives 0.27% (n = 330,000). AID 434955; call rule not given here;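 further: growth measured after seven days incubation then overnight dye step; 0% = bacteria only wells and 100% = bacteria with antibiotic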
# GDH-TPI inh – inhibits GDH-TPI coupling enzymes, artifact for Mtb FBA screen; GDH-TPI coupled enzyme counterscreen, NADH absorbance; inhibition, % at 4.8 µM; AID 588335; actives 1.2% (n = 360,000); in the data active means inhibition above about 30%;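 further: 0% = DMSO wells and 100% = wells lacking the enzyme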
# * marks the source's active call; other numbers are inactive results; ? = inconclusive; nt = no result given; + = active, no number; ! = not confirmed by another sample. This is a sample that favours compounds with a hit; in the whole collection about 4% have one here.
SMILES,Mtb UGM inh,Rv3671c protease,FBA Mtb inh,RecA splice inh,Mtb bLac sens,GDH-TPI inh
COc1ccc(CC(=O)N/N=C(\C)CC(=O)Nc2ccc(N(C)C)cc2)cc1,1.1,2.7,-0.3,-0.4,-0.1,1.5
CN(C(=O)Cn1cc(C(F)(F)F)cc(Cl)c1=O)C1CCS(=O)(=O)C1 (stereo unspecified),-0.4,0.3,-2.1,-1.1,-3.2,4.9
O=C(COC(=O)C12CC3CC(CC(Cl)(C3)C1)C2)Nc1ccccc1,0.1,-1.2,-1.1,nt,-0.9,-5.6
CCOC(CNC(=O)C1CCN(S(=O)(=O)c2ccc3nc4c(c(C(=O)O)c3c2)CCCCC4)CC1)OCC,1.1,-3.4,-3.0,-3.7,-6.9,-0.4
CC1OC(Oc2ccc3ccc(=O)oc3c2-c2c(O)ccc3cc(Oc4ccc5ccc(=O)oc5c4)c(=O)oc23)C(O)C(O)C1O (stereo unspecified),2.9,-0.6,2.6,-62.6,4.2,45.3*
O=C(Nc1ccc(F)cc1)Nc1nnc([C@@H]2C[C@H](O)[C@@H](CO)O2)s1,nt,nt,6.2,nt,nt,11.5
COc1cc(/C=N/Nc2nc(=O)[nH]nc2C)cc([N+](=O)[O-])c1O,1.0,3.9,-11.5,1.0,0.7,38.0*
COc1ccc(NC(=O)/C(C#N)=C/c2ccc(-c3ccc(Cl)c(C(=O)O)c3)o2)cc1,8.0,nt,0.3,2.2,1.5,15.4
CN(C)Cc1c(O)ccc2c3c(c(=O)oc12)CCCCC3,0.2,3.7,+,-219.4,-11.2,24.5
O=C(NCc1ccccc1Cl)c1ccc(CSc2nc3ccncc3[nH]2)cc1,2.0,-3.3,149.7*,-0.7,12.3,-1.4
Cc1c(C)c2c(OCC(=O)O)cc3c(c2oc1=O)CCC(C)(C)O3,0.8,-2.3,+,-5.0,-6.0,9.5
COc1ccc(N/C=C2\CCOC2=O)cc1,-0.8,-0.9,-3.5,-1.7,-5.4,56.2*
CCc1nn2c(N)c(/C=C3\C=Nc4ccccc43)c(=O)nc2s1,-0.6,2.6,2.6,-0.9,4.6,33.3*!
c1ccc(N/N=C2\CCCc3ccccc32)nc1,2.8,-8.5,-3.9,1.6,55.0,31.7*
Cc1cc(CNC[C@H]2O[C@@H](n3cnc4c(N)ncnc43)[C@H](O)[C@@H]2O)no1,nt,nt,-1.3,nt,nt,-5.2
O=C(Oc1ccc2c3c(c(=O)oc2c1)CCC3)c1ccco1,-0.6,-5.9,+,nt,90.5,7.5
CCCCNc1c(-c2cccc(SC(C)CC)c2)nc2ccc(Cl)cn12 (stereo unspecified),5.2,-0.3,5.7,nt,6.3,-3.6
Cc1noc(C(=O)Nc2ccc(Cl)cc2)c1Cl,-0.7,4.0,nt,-0.3,-6.4,nt
CCn1nc(C(=O)OCC(=O)N(CCC#N)c2ccccc2)c2ccccc2c1=O,-1.3,3.3,-1.2,nt,-6.6,-1.4
O=C(N/N=C/c1c(O)n(CCC2=CCCCC2)c(=S)[nH]c1=O)c1ccccc1,4.4,6.6,4.3,-3.7,37.5,21.1
c1ccc(COc2ccc(-c3cc4nc(NCCOc5ccccc5)ccn4n3)cc2)cc1,nt,nt,11.4,nt,nt,28.9
Cc1cccc(C)c1OCc1cc(C(=O)N(C)CCc2ccccn2)no1,0.3,-5.0,0.2,2.2,-9.3,0.0
COc1ccc(CC(=O)Oc2ccc(Br)cc2F)cc1S(=O)(=O)N1CCOCC1,-1.5,2.6,0.1,11.0,-6.2,-3.9
CCC(C)NC(=O)CCn1ccc2cc(S(=O)(=O)N3CCCC3)ccc21 (stereo unspecified),1.1,-6.5,0.1,-4.8,-6.3,2.6
Nc1nccc(/C=C/c2c(Cl)cccc2Cl)n1,-6.8,-0.7,14.1,2.3,-8.3,16.1
SMILES,Mtb UGM inh,Rv3671c protease,FBA Mtb inh,RecA splice inh,Mtb bLac sens,GDH-TPI inh
CCNC(=S)NNC(=O)c1cc(-c2ccc(OCC)cc2)nc2ccccc12,-1.2,-6.4,10.8,-3.5,52.0,37.2*
O=C(Nc1ccc2nc3n(c(=O)c2c1)CCCCC3)c1cc([N+](=O)[O-])ccc1F,0.6,-11.4,4.0,26.4,85.0,5.2
CCCC(NS(=O)(=O)c1ccc(C)cc1)C(=O)O (stereo unspecified),3.6,4.6,-3.0,-1.2,-5.9,-11.3
Cc1cc(OCC(=O)NCc2cccnc2)c2c(C)c(Cc3ccccc3)c(=O)oc2c1,-0.9,-9.9,12.1,0.0,0.4,0.4
COCCNc1nc(Nc2ccc(C(=O)OC)cc2)c2sccc2n1,nt,nt,5.0,nt,nt,31.0*
COc1ccc(NC(=O)CN2CCN(c3ccccn3)CC2)cc1Cl,1.8,-0.3,+,0.0,-6.5,-2.6
CCOc1ccccc1N(CC(=O)NC1CCCC1)S(=O)(=O)c1ccc(C)cc1,1.4,-4.8,0.4,3.2,9.8,-2.3
Cc1ccc(S(=O)(=O)NC(C(=O)Oc2ccc3ccc(=O)oc3c2)c2ccccc2)cc1 (stereo unspecified),0.1,-10.8,+,-81.7,11.2,24.7
COc1ccc(C(CNc2ccc(S(C)(=O)=O)cc2[N+](=O)[O-])N(C)C)cc1OC (stereo unspecified),-0.9,4.1,-0.4,-0.2,-2.1,6.7
CCn1ccnc1CN(C)C(=O)C1CCC(=O)N(Cc2cccc(F)c2)C1 (stereo unspecified),3.2,-0.1,0.2,1.1,10.1,10.9
Cc1ccc(S(=O)(=O)NCCC(=O)Oc2ccc3ccc(=O)oc3c2)cc1,4.5,-5.4,+,-62.5,30.4,6.2
CC1Nc2ncnc(N3CCc4ccccc4C3)c2N(Cc2ccc(Cl)cc2)C1=O (stereo unspecified),-1.9,-18.5,-2.2,31.6*,0.0,0.5
COc1cc(/C=N/NC(=O)c2cn(-c3cccc(C)n3)cn2)ccc1O,2.0,1.6,-1.1,-2.5,-6.2,33.8*
C=CCn1c(O)c(N=NC(=S)Nc2ccc(OC)c(Cl)c2)c2ccccc21,2.4,6.6,0.1,15.4,3.6,45.7*
COC(=O)[C@]1(Cc2ccccc2)N[C@H](c2ccc(-c3cc(C(C)=O)cs3)cc2)[C@@H]2C(=O)N(C)C(=O)[C@@H]21,-0.8,3.6,7.7,-4.0,14.9,34.4*
Cc1cc(Sc2nnc(/N=C/N(C)C)s2)c2ccccc2n1,0.3,3.4,-0.1,36.4*,89.5,14.6
CC1(NC(=O)Nc2cccc3ccccc23)CCS(=O)(=O)C1 (stereo unspecified),0.0,-2.1,9.8,-2.4,3.5,4.7
Cc1ccc2cc(S(=O)(=O)NCCC(=O)O)ccc2c1,2.5,-14.8,0.2,0.1,-2.4,6.2
COc1ccc2c(c1)CCc1cc(C(=O)O)sc1-2,0.8,1.0,+,-5.6,-7.5,22.7
c1ccc(N=Nc2ccc(C3=NCCO3)cc2)cc1,nt,nt,-0.8,nt,nt,35.9*
COC(=O)c1c(N)n(Cc2ccc(OC)cc2)c2nc3ccccc3nc12,-0.6,0.6,159.0*,nt,-4.5,1.7
CSc1ccc(/C=N/n2nnnc2N)cc1,-1.4,-0.8,17.7,0.5,-7.1,43.2*
COc1ccc(CN2CCNC(=O)C2CC(=O)N(C)Cc2ccncn2)c(OC)c1 (stereo unspecified),-2.2,0.1,-1.8,30.5*,3.6,3.2
Cc1cc(=O)oc2cc(OC(=O)c3nn(C(C)C)c(=O)c4ccccc34)ccc12,-1.0,1.5,+,-7.8,73.6,14.4
O=C(O)CC1S/C(=N/N=C/c2ccc(-c3ccc(Cl)c([N+](=O)[O-])c3)o2)NC1=O (stereo unspecified),5.2,8.8,-2.1,5.3,1.2,17.2
O=C(O)c1cc(N/N=C/c2ccc(N3CCOCC3)cc2)ccc1Cl,0.1,-1.4,2.3,-5.0,-7.8,68.8*
